Test results taken from PubChem BioAssay AID602396 (The Scripps Research Institute Molecular Screening Center, 2012).
In all, about 360,000 compounds went through this assay and about 460 (0.13%) were called active.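 Rule for the calls: active = inhibition above the mean inhibition of all tested compounds plus 3 SD (cut at about 73% in these data); inactive = the rest.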 The entries come from a sample that favours actives as a whole.

Molecular target: Nuclear receptor subfamily 5 group A member 2 (Homo sapiens) (UniProt O00482)
Sequence (O00482 whole entry, looked up): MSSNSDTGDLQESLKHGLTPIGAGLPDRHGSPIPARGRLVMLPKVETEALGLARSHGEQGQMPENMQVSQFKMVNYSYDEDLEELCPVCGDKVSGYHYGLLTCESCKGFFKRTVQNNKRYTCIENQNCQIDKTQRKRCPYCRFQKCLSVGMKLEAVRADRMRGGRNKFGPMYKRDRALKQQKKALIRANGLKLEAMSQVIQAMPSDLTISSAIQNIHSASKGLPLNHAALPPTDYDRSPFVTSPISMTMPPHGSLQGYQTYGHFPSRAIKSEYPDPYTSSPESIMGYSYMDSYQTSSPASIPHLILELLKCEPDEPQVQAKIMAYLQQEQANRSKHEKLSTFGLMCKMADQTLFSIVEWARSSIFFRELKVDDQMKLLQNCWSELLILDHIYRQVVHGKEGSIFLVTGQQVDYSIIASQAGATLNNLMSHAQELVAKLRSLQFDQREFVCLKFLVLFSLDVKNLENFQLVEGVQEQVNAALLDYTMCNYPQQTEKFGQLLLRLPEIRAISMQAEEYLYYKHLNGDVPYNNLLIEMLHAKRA
Experiment: LRH-1 (NR5A2) inverse agonists, primary screen, cell-based, luminescence, HEK293T, StAR-luciferase reporter (AID 602396);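 note: 0% = DMSO wells and 100% = reporter-only cells lacking LRH-1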
Conditions: LRH-1 transfected, 24 h, at 3.6 µM, active compounds read high

Compound	inhibition
COc1ccc(CCn2c(NN=C3CCCC3)nc3c2c(=O)[nH]c(=O)n3C)cc1	14% (inactive)
Cc1cc(N2CCCC2=O)cc(C)c1S(N)(=O)=O	7.43% (inactive)
COc1ccc(NS(=O)(=O)c2ccc(O)c(C(=O)OCC(=O)NC3CCCCC3)c2)cc1	0.7% (inactive)
Cc1ccc(-n2c(=O)cc(N3CCN(Cc4ccccc4)CC3)[nH]c2=O)cc1	8.9% (inactive)
CCOCCCNC(=O)c1cn(CC(C)C)c(=O)c2c1c1ccccc1n2C	0.96% (inactive)
N#Cc1ccc(CN2CCN(CC(=O)Nc3ccccc3C(=O)NC3CC3)CC2)cc1	9.21% (inactive)
Cc1ccc(CC2CC(=O)N(c3cc(C)ccc3C)C2=O)cc1 (stereo unspecified)	5.12% (inactive)
CCOc1ccc(Br)cc1S(=O)(=O)Nc1ccc(C(=O)OC(C)C(=O)N(C)c2ccccc2)cc1 (stereo unspecified)	-9.98% (inactive)
Cc1ccc(-c2ccnc3nc(Sc4ncc(C(F)(F)F)cc4Cl)nn23)cc1	-3.99% (inactive)
COCc1cc(C)n(CC(=O)NCC2CCCO2)c(=O)c1C#N (stereo unspecified)	-7.89% (inactive)
CCn1nc(C(=O)NNS(=O)(=O)c2cc(/C=C/C(=O)O)cc(OC)c2OC)c2ccccc2c1=O	11.4% (inactive)
COc1ccccc1-n1nnnc1S(=O)(=O)Cc1ccc(Cl)cc1	47.7% (inactive)
COC(=O)c1cccc(C(=O)N2CCC(CCC(=O)NCc3ccc(F)cc3)CC2)c1	11.6% (inactive)
COc1ccccc1-n1ccnc(SCC(=O)NC2CCCCC2)c1=O	1.62% (inactive)
O=C1CN(C(=O)COC(=O)c2cnc(Cl)c(Cl)c2)c2ccccc2N1	0.85% (inactive)
CC1CC(C)(C)CC2(C1)NC(=O)N(CC(=O)Nc1nccs1)C2=O (stereo unspecified)	-13.1% (inactive)
COc1ccc(S(=O)(=O)N2CCCCC2)cc1NC(=O)C1CC(=O)N(c2ccc3c(c2)OCCO3)C1 (stereo unspecified)	8.99% (inactive)
CCOc1cc(C(=O)Nc2c(C)ccc3nsnc23)cc(OCC)c1OCC	5.78% (inactive)

Compound	inhibition
C[C@H](NC(=O)C1CCN(S(=O)(=O)c2ccccc2)CC1)C(=O)NCc1ccccc1	-15.6% (inactive)
CCc1ccc(NC(=O)CCNS(=O)(=O)c2cccs2)cc1	-12.4% (inactive)
CC1CC(c2ccccc2)n2nc(NC(=O)c3cccs3)nc2N1 (stereo unspecified)	5.57% (inactive)
CCOC(=O)CSC1=N/C(=C/c2ccc(-n3cncn3)cc2)C(=O)N1C(C)=O	11.2% (inactive)
C=CCn1c(C)cc(C2=NNC(=NCC)SC2)c1C	84.2% (active)
COc1cccc(CNS(=O)(=O)c2cc3c(cc2C)n(C)c(=O)c(=O)n3C)c1	1.81% (inactive)
COc1ccc(OCCn2ccnc2C)cc1	10.9% (inactive)
C/C=C(/C)C(=O)O[C@@H]1c2cc3c(c4c2[C@@]2(CO4)C(=O)C(OC)=C(OC)C=C2C[C@@H](C)[C@H]1C)OCO3	8.2% (inactive)
C=CCn1c(CNS(=O)(=O)c2ccc(Br)cc2)nnc1SC	-25.5% (inactive)
CC(Sc1nnc(-c2cccs2)n1C1CC1)C(=O)NCC1CCCO1 (stereo unspecified)	-12.2% (inactive)
COc1ccc(S(=O)(=O)N2CCOC23CCN(S(=O)(=O)c2ccc([N+](=O)[O-])cc2)CC3)cc1	4.75% (inactive)
CCn1c(C)nc2c1C(=O)c1ccccc1C2=O	-4.55% (inactive)
C=CCn1c2ccccc2c2nnc(SCc3[nH]c(=O)[nH]c3C(=O)CCCCC(=O)OCC)nc21	9.39% (inactive)
CCN(CC)C(=O)C1=C(C)N(Cc2ccccc2)C(=O)C(CC(=O)NC(c2ccccc2)c2ccccc2)C1 (stereo unspecified)	-17.2% (inactive)
CCN(CC(=O)NCc1cccs1)C(=O)c1ccc(OC)c(S(=O)(=O)N2CCOCC2)c1	-9.13% (inactive)
Cc1ccc(CNC(=O)C2CCCN(S(C)(=O)=O)C2)cc1 (stereo unspecified)	14.4% (inactive)
Cc1ccc(-c2noc(C3CCCN(C(=O)c4cccc(Cl)c4)C3)n2)o1 (stereo unspecified)	-49.4% (inactive)
CCc1cc(=O)oc2cc(C)cc(OC(C)C(=O)O)c12 (stereo unspecified)	6.8% (inactive)
